# Results filed as inconclusive are left out. The source made the active and inactive calls. Calls follow the shape of the dose curve; as a rule, active = well fitted curve in the direction sought with a large enough effect in the signal ratio in the repeat runs (not every such curve was filed as active); inconclusive = weak or mixed curves, or a change in a side signal; inactive = no such curve, though single readings can be large or run the other way; the % refers to the signal ratio.
# Assay: qHTS assay to identify small molecule agonists of the NFkB signaling pathway (AID 1159509)
# Details: NFkB-bla ME-180 cells, beta-lactamase FRET ratio, 5 h; series mostly up to 61 µM; activation: at the top concentration
# From the text: National Center for Advancing Translational Sciences [NCATS]
# NIH Chemical Genomics Center [NCGC]
# U.S. Environmental Protection Agency [EPA]
# National Institutes of Environmental Health Sciences [NIEHS]
# National Toxicology Program [NTP]
# U.S. Food and Drug Administration [FDA]
# Transcription factors and their stimulated target gene expression play pivotal roles across many cellular processes including responses to environmental stimuli. Proper regulation of associated pathways is critical to maintain cell health and function. Constitutive activation of transcription factor pathways has been implicated in tumors as it may block cellular functions such as apoptosis and lead to invasion and metastasis. One important transcription factor that stimulates gene expression in response to cytokines, UV radiation, and other stimuli is nuclear factor-kappa B (NFkB). To measure activation of the NFkB pathway, the CellSensor NFkB-bla ME-180 cell line (Life Technologies, Carlsbad, CA) that stably expresses beta-lactamase reporter gene under the regulation of a NF-kB response element was used. This assay allows measurement of the NFkB pathway activity induced by compounds in a ME-180 cell line. This system quantitates NF-kB activity using a FRET-based assay system where beta-lactamase expression disrupts FRET, allowing for fluorescent measurement of activity. This cell line has been used to screen the Tox21 10K compound library and to identify compounds that induce the NFkB pathway activity.
# Tox21 Assay Protocol Summary:
# NFkB-bla ME-180 cells were dispensed at 2,000 cells/6 uL of assay medium per well into black wall/clear-bottom 1536-well plates using a Multidrop Combi (ThermoFisher Scientific, Waltham, MA) dispenser. After the assay plates were incubated at 37 C and 5% CO2 for an overnight, 23 nL of compounds dissolved in DMSO, positive controls or DMSO only was transferred to the assay plate by a Pintool station (Kalypsys, San Diego, CA). The assay plates were incubated at 37 C and 5% CO2 for 5 hr. One uL of LiveBLAzer B/G FRET substrate (Life Technologies) was added using a Flying Reagent Dispenser (Aurora Discovery, San Diego, CA) and the plates were incubated at room temperature for 1.5 hr. Fluorescence intensity (405 nm excitation, 460 nm and 530 nm emissions) was measured using an Envision plate reader (PerkinElmer, Shelton, CT).
# % is scaled to controls: 0 for no effect and ±100 for the full control effect.
row,Compound,activation
1,CCCCCCCC/C=C\CCCCCCCC(=O)OC(CO)CO,-0.41% (inactive)
2,Cc1cc(OI)c(C(C)C)cc1-c1cc(C(C)C)c(OI)cc1C,0% (inactive)
3,Cc1cc(S(=O)(=O)O)ccc1N=Nc1c(O)ccc2ccccc12,-0.458% (inactive)
4,CC(C)C(OC(=O)c1ccccc1)C(C)(C)COC(=O)c1ccccc1 (stereo not given),0.0911% (inactive)
5,CC(C)(O)c1ccccc1CC[C@@H](SCC1(CC(=O)O)CC1)c1cccc(/C=C/c2ccc3ccc(Cl)cc3n2)c1,1.71% (inactive)
6,CCCCC(=O)O[C@]1(C(=O)CO)[C@@H](C)C[C@H]2[C@@H]3CCC4=CC(=O)C=C[C@]4(C)[C@@]3(F)[C@@H](O)C[C@@]21C,-0.0963% (inactive)
7,CCN(CC)CCNC(=O)c1ccc(NC(C)=O)cc1,-0.733% (inactive)
8,N#C/C(=C1\SCC(c2ccccc2Cl)S1)n1ccnc1 (stereo not given),-0.805% (inactive)
9,CC(C)C(=O)O,0.333% (inactive)
10,ON(Cc1ccccc1)Cc1ccccc1,-0.829% (inactive)
11,CCCCN(CCCC)CCCOC(=O)c1ccc(N)cc1,-0.0868% (inactive)
12,COC(=O)Nc1nc2ccc(C(=O)c3cccs3)cc2[nH]1,-0.442% (inactive)
13,C=CCOC(=O)/C=C\C(=O)OCC=C,-0.407% [at 78.8 µM] (inactive)
14,O=C(c1ccc(O)cc1)c1ccc(Cl)cc1,1.37% [at 78.8 µM] (inactive)
15,COC(=O)c1cc(S(N)(=O)=O)ccc1OC,0.235% (inactive)
16,CO[C@H]1C=CO[C@@]2(C)Oc3c(C)c(O)c4c(O)c(c5c(c4c3C2=O)=NC2(CCN(CC(C)C)CC2)N=5)NC(=O)/C(C)=C\C=C/[C@H](C)[C@H](O)[C@@H](C)[C@@H](O)[C@@H](C)[C@H](OC(C)=O)[C@@H]1C,-0.779% (inactive)
17,CCCCC(CC)CNCC(CC)CCCC (stereo not given),0.023% (inactive)
18,CCCCCCCCCCCC[N+](C)(C)CC(=O)[O-],-0.675% (inactive)
19,CC1(C)C(=O)N(Br)C(=O)N1Cl,-0.0138% (inactive)
20,O=C(O)c1cccc(O)c1,-0.0968% [at 78.8 µM] (inactive)

row,Compound,activation
1,O=[N+]([O-])c1cccc(S(=O)(=O)NCCNS(=O)(=O)c2cccc([N+](=O)[O-])c2)c1,-0.0791% (inactive)
2,CNC(=O)N(c1ccccc1)c1ccccc1,-0.719% [at 78.8 µM] (inactive)
3,Cc1cc(O)c(C(C)C)cc1Cl,2.12% (inactive)
4,COc1ccc(C(=O)c2cccc(O)c2)c(OC)c1,0.0262% (inactive)
5,Nc1ccc(Cl)cc1[N+](=O)[O-],-0.623% (inactive)
6,Cc1oc(C)c(C(=O)Nc2ccccc2)c1C,0.0393% (inactive)
7,c1cnc2c(n1)CCCC2,-0.104% (inactive)
8,CN1Cc2cc(C(=O)N3CCC(C4CCNCC4)CC3)ccc2N[C@@H](CC(=O)O)C1=O,-0.168% (inactive)
9,C/C=C(\C)C(=O)OCCC(C)CCC=C(C)C (stereo not given),0.284% (inactive)
10,CCCOCCOCCO,-0.501% (inactive)
11,CCCCCCCCCCCC[N+](C)(C)CCCS(=O)(=O)[O-],-0.293% [at 78.8 µM] (inactive)
12,C=CC(=C)CCCC(C)(C)OC(C)=O,-0.354% (inactive)
13,CCOCCn1c(C2CCN(CCc3ccc(C(C)(C)C(=O)O)cc3)CC2)nc2ccccc21,0.167% (inactive)
14,O=C(O)C(Cc1cc(I)c(O)c(I)c1)c1ccccc1 (stereo not given),0.169% (inactive)
15,O=C(OCCOCCO)c1ccccc1Nc1cccc(C(F)(F)F)c1,-1.41% (inactive)
16,COC(=O)CC(=O)C(C)(C)C,-0.231% (inactive)
17,O=C(O)c1snc(Cl)c1Cl,-0.014% (inactive)
18,CCCCOC(=O)CCS,-0.0857% (inactive)
19,NCC1CCCC(CN)C1 (stereo not given),0.0664% (inactive)
20,O=C(O)c1ccccc1NCCc1ccccc1,-0.116% (inactive)
